G9a block: blocks human histone lysine methyltransferase G9a. Q96KQ7. G9a H3K9 monomethylation, AlphaScreen, 2 h. Potency, µM (top dose mostly 102 µM), without a hit: top-dose activity, negative = inhibition, actives largely listed as inhibitors. hit rate 8.8% among 350,000; note: % is set by controls: 0 for no effect and ±100 for the full control effect; nearly all actives have a fitted effect of over 75% in size
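Readings reflect AlphaScreen signal from monomethyl-H3K9 antibody detection. HMT at 20 nM; substrate b-H3K9 500 nM; cofactor SAM 20 uM; 2 h RT reaction; compounds tested as titrations in qHTS with 15 min preincubation.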
BAZ2B inh: BAZ2B (human) inhibition. Q9UIF8. AlphaScreen BAZ2B-H3K14Ac peptide displacement. Potency, µM (titrated, usually from 114 µM), without a hit: at the highest dose activity change, negative = inhibition, most hits filed as inhibitors. hit rate 4.4% among 360,000; note: % is set by controls: 0 for no effect and ±100 for the full control effect; nearly all actives have a fitted effect of over 60% in size
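AlphaScreen displacement of biotin-H3(5-23)K14Ac peptide (50 nM final) from BAZ2B (50 nM final) in PBS pH 7.4, 0.01% Tween-20; complex preformed 30 min RT, then compounds (top 110 uM) 30 min RT, beads 20 min dark.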
HP1b chromo inh: inhibitors of HP1-beta chromodomain binding to methylated histone tails; P83916; AlphaScreen HP1-beta / biotin-H3K9me3 peptide binding; Potency, µM (top dose mostly 114 µM), for inactives: at the highest dose activity change, negative = inhibition, hits mostly inhibitors; hit rate 0.56% among 390,000; AID 540317; note: nearly all actives have a fitted effect of over 70% in size
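Compound inhibition of the preformed complex between 50 nM HP1-beta and 50 nM biotinylated H3K9me3 peptide was read by AlphaScreen. Buffer was PBS pH 7.4 with 0.01% Tween-20. Incubations ran 30 min at room temperature, with 10 ug/mL donor/acceptor beads.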
12-LOX inh: inhibitors of human 12S-lipoxygenase ALOX12; hit rate 1.1% among 580,000; Potency, µM (titrated, usually from 108 µM), for the others: top-dose activity change, negative = inhibition, hits mostly inhibitors; P18054; purified 12hLO, xylenol orange hydroperoxide absorbance; AID 1671190; note: % is set by controls: 0 for no effect and ±100 for the full control effect
Target sequence (P18054 whole entry, looked up): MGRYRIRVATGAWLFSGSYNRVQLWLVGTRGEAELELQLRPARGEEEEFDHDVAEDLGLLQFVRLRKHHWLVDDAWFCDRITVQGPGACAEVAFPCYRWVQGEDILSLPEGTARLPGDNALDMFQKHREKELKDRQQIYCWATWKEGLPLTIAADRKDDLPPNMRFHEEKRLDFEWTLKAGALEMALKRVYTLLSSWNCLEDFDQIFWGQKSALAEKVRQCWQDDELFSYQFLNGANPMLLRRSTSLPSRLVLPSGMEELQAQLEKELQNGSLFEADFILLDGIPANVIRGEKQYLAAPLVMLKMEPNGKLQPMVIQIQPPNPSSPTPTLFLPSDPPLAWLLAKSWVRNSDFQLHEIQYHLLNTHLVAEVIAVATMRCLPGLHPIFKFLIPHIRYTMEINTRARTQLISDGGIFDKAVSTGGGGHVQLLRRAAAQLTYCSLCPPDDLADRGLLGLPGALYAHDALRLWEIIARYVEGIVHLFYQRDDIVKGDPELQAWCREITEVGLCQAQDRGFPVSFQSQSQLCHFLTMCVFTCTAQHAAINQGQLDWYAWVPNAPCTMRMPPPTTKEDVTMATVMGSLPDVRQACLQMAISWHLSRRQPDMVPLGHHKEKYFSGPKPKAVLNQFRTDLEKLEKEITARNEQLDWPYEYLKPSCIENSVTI
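Hydroperoxide product was detected by ferrous iron/xylenol orange as the 573 to 405 nm absorbance ratio. Arachidonic acid at 40 uM (final) was turned over for 30 min at room temperature by 150 nM human 12hLO, pH 7.0 Hepes buffer, after 15 min compound preincubation.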
PLK1 PBD inh: blocks phosphopeptide binding to human PLK1 polo-box domain; Potency, µM, inactives show max response, negative = inhibition, hits mostly inhibitors; hit rate 2.8% among 360,000; P53350; Plk1 PBD binding of FITC phosphopeptide, fluorescence polarization; note: series mostly up to about 57 µM; % is set by controls: 0 for no effect and ±100 for the full control effect; nearly all actives have a fitted effect of over 65% in size
JMJD2A Tudor: JMJD2A Tudor domain (human) inhibition. AID 504339. O75164. AlphaScreen JMJD2A-Tudor / H3K4me3 peptide binding. hit rate 4.4% among 390,000. Potency, µM (highest dose often 114 µM), without a hit: top-dose activity change, negative = inhibition, hits mostly inhibitors; note: % is set by controls: 0 for no effect and ±100 for the full control effect; nearly all actives have a fitted effect of over 50% in size
An asterisk follows results filed as active; ? = inconclusive; / = not tested or not shown; [ ] = remark or other dose. An excerpt weighted towards active compounds, which were near 9% of everything screened. Calls come from the whole dose curve; as a rule, active = well fitted curve in the direction sought with a large enough effect; inconclusive = small, poorly fitted or top-dose-only effect, or another doubt; inactive = no such curve, though single readings can be large; an effect the other way counts as inactive or inconclusive. Potency is the fitted concentration of half-maximal effect.

SMILES | G9a block | BAZ2B inh | HP1b chromo inh | 12-LOX inh | PLK1 PBD inh | JMJD2A Tudor
COc1ccc2[nH]c(=O)c(CN(C(=O)c3cccnc3)c3ccc(C)cc3)cc2c1 | 16%[59 µM] | 2% | 20% | 0% | -3% | -10%
COc1ccc(NC(=O)N2C[C@@H](F)C[C@H]2C(=O)N2CCCCC2)cc1F | / | / | / | 50% | / | /
COc1cccc(-c2n[nH]c(=S)n2Cc2ccco2)c1OC | ? | -5% | 14% | -20% | -9% | 7.9µM*
Cc1cc(OCC(=O)N2CCOCC2)cc2oc(=O)c3ccccc3c12 | -41%[59 µM] | 1% | 13% | 20% | 0% | -6%
CCOC(=O)N/N=C/c1cc(C)n(-c2cccc3ccccc23)c1C | 4.5µM* | ? | ? | 1% | -7% | -42%
C/C(=N/NC(=O)c1ccc(Br)s1)c1ccncc1 | 71µM* | -20% | 32% | ? | -11% | -12%
CCCc1cc(Nc2cccc(OCC)c2)n2ncnc2n1 | 56µM* | 8% | 38% | 25% | -5% | -1%
CC(NC(=O)c1ccc(-c2ccco2)cc1)c1ccccc1 (configuration not stated) | / | / | / | 13µM* | / | /
O=C(CC(c1ccccc1)(c1ccccc1)c1ccccc1)N[C@@H](Cc1ccccc1)C(=O)O | 17%[59 µM] | -5% | 39% | -39% | -4% | -9%
CC(C)(C)c1cnnn1-c1ccc(C(=O)CCl)cc1 | ? | -20% | 22% | ? | 6.7µM* | -21%
C=CCn1c(SCC(=O)c2ccc(O)c(O)c2)nnc1-c1cccnc1 | / | 35µM* | 25µM* | -5% | -16% | -23%[11.4 µM]
O=C(O)c1c[nH]c2ccc(F)cc2c1=O | 18µM* | 56µM* | -2% | -18% | -5% | 79µM*
CC(OC(=O)c1c[nH]c2ccccc12)C(=O)Nc1ccc(C(N)=O)cc1 (configuration not stated) | / | / | / | -18% | / | /
CCN(CC)CCC(=O)Nc1cccc2c1C(=O)c1ccccc1C2=O | 40µM* | ? | -23% | 0% | -3% | ?
COC(=O)/C(C#N)=C/c1c(N2CCN(c3ccc(OC)cc3)CC2)nc2c(C)cccn2c1=O | ? | ? | ? | -2% | -8% | 11µM*
C/C=C/c1ccc(OCC(=O)Nc2cc(OC)c(OC)c(OC)c2)c(OC)c1 | 1% | / | 1% | 18% | ? | ?
O=C(O)C(O)C(O)C(O)C(O)C(=O)O (configuration not stated) (tested in a mixture with another compound) | ? | -8% | 19% | 1% | -17% | -19%
COc1cc(CC(CC(=O)O)CC(C)OCc2ccccc2)cc(OC)c1 (configuration not stated) | 1.4µM* | 11% | 23% | -2% | -12% | 14%
CNC(=O)COC(=O)c1nc(-n2nc(C)cc2C)ccc1Cl | 26%[0.501 µM] | -6% | 16% | 20% | -1% | -12%
CCn1c(COc2cccc(C)c2)nnc1SCC(=O)NC1CCCC1 | 5% | -1% | 0% | -15% | 30µM* | ?
O=C(CCC1CCCCC1)NCCN1C2=NC[C@H](Cc3ccc(O)cc3)N2C[C@H]1Cc1ccc(O)cc1 | 20%[59 µM] | -14% | 22% | -29% | ? | -35%
O=S(=O)(c1ccc(F)cc1)N1CCN(CC2CC3C=CC2C3)CC1 (configuration not stated) | 22µM* | 50µM* | ? | ? | -6% | 11µM*
CCCCN(C)C(=O)CNC(=O)c1nn(-c2ccc(OC)cc2OC)c(=O)c2ccccc12 | 25% | 4% | 21% | 11% | -11% | -3%
CO[C@H]1C(=O)N(C(C)C)[C@H]1C1CCN(C(=O)c2cnccn2)CC1 | / | / | / | 28% | / | /
CCC(Cc1ccccc1)NC(=O)Cn1cccc1C(=O)c1ccccc1 (configuration not stated) | 19% | -2% | 16% | -3% | 2% | 6%
O=[N+]([O-])c1ccc(-c2csc(N/N=C/c3cccnc3)n2)cc1 | / | ? | 4% | ? | -12% | -17%
O=C(Nc1ccccc1)N1CCCN(Cc2c(F)cccc2Cl)CC1 | / | -2% | 11% | 87% | -2% | -5%
